Data reported in PubChem BioAssay (NCI).
This is part of a sample that, as a whole, favours compounds with a hit. Of some 83,000 tested, about 20% had one in any assay.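 For each line, cells grew in 96-well plates with the test compound present at a single concentration for 48 hours.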 The source made the active and inactive calls. Rule for the calls: active = growth percent below 10; inactive = the rest.

Columns and labels:
Test in all cases: NCI-60 one-dose screen, 48 h (100 = growth as untreated, 0 = no growth, -100 = all killed)
SK-MEL-2 melanoma = details: 10 µM unless noted
EKVX NSCLC = details: 10 µM
SN12C renal = details: 10 µM unless noted
UO-31 renal = details: 10 µM unless noted
TK-10 renal = details: 10 µM unless noted
ACHN renal = details: 10 µM unless noted
CAKI-1 renal = details: 10 µM unless noted
A498 renal = details: 10 µM unless noted
CCRF-CEM leukemia = details: 10 µM
MOLT-4 leukemia = details: 10 µM unless noted
RPMI-8226 leukemia = details: 10 µM unless noted
OVCAR-8 ovarian = details: 10 µM unless noted
OVCAR-5 ovarian = details: 10 µM unless noted
OVCAR-4 ovarian = details: 10 µM unless noted
SK-OV-3 ovarian = details: 10 µM unless noted
IGROV1 ovarian = details: 10 µM unless noted
OVCAR-3 ovarian = details: 10 µM unless noted
HS 578T breast = details: 10 µM unless noted
NCI/ADR-RES ovarian = details: 10 µM unless noted

Measured: growth

COC(=O)C1CC(=O)N(C(=O)Nc2ccc(Cl)cc2Cl)C1 (stereo not drawn)
inactive: SK-MEL-2 melanoma 108% | EKVX NSCLC 96.5% | SN12C renal 101% | UO-31 renal 84.1% | TK-10 renal 112% | ACHN renal 99.9% | CAKI-1 renal 95.6% | A498 renal 115% | CCRF-CEM leukemia 103% | MOLT-4 leukemia 95% | RPMI-8226 leukemia 98.9% | OVCAR-8 ovarian 99.1% | OVCAR-5 ovarian 101% | OVCAR-4 ovarian 117% | SK-OV-3 ovarian 88.4% | IGROV1 ovarian 107% | OVCAR-3 ovarian 111% | HS 578T breast 82.9% | NCI/ADR-RES ovarian 99.6%

C/C=C(/C)C(=O)OC1C=C(CO)C(=O)C(OC(=O)/C(C)=C\C)C1C(C)C (stereo not drawn)
active: SK-MEL-2 melanoma -48.9% | EKVX NSCLC -55.1% | SN12C renal -56.9% | UO-31 renal -100% | TK-10 renal -88.8% | ACHN renal -100% | CAKI-1 renal -98.7% | A498 renal -77.6% | CCRF-CEM leukemia -3.36% | MOLT-4 leukemia -16.8% | RPMI-8226 leukemia -39.4% | OVCAR-8 ovarian -22.7% | OVCAR-5 ovarian -76.6% | OVCAR-4 ovarian -48.8% | IGROV1 ovarian -77% | OVCAR-3 ovarian -89.1% | NCI/ADR-RES ovarian -6.28%
inactive: SK-OV-3 ovarian 16.4% | HS 578T breast 28.8%

Oc1ccccc1\C=N/N=C/C=C/c1ccccc1
active: CCRF-CEM leukemia 7.53%
inactive: SK-MEL-2 melanoma 92.7% | EKVX NSCLC 94.5% | SN12C renal 88% | UO-31 renal 51.7% | TK-10 renal 130% | ACHN renal 104% | CAKI-1 renal 96.7% | A498 renal 78% | MOLT-4 leukemia 55.3% | RPMI-8226 leukemia 107% | OVCAR-8 ovarian 103% | OVCAR-5 ovarian 112% | OVCAR-4 ovarian 97.7% | SK-OV-3 ovarian 87.9% | IGROV1 ovarian 101% | OVCAR-3 ovarian 96.3% | HS 578T breast 106% | NCI/ADR-RES ovarian 102%

C=C(NC(=O)[C@H](C(C)C)N(C)c1cccc2[nH]ccc12)C(=O)OC
inactive: SK-MEL-2 melanoma 104% | EKVX NSCLC 93.8% | SN12C renal 101% | UO-31 renal 80.1% | TK-10 renal 94.2% | ACHN renal 101% | CAKI-1 renal 92.6% | A498 renal 94.4% | CCRF-CEM leukemia 87.1% | MOLT-4 leukemia 107% | OVCAR-8 ovarian 102% | OVCAR-5 ovarian 101% | OVCAR-4 ovarian 103% | SK-OV-3 ovarian 101% | OVCAR-3 ovarian 103% | HS 578T breast 102% | NCI/ADR-RES ovarian 108%
active: RPMI-8226 leukemia 6.33%

C/C=C(/C)C(=O)OC1C=C(CO)C(=O)C(OC(=O)C(C)(O)C(C)Cl)C1C(C)C (stereo not drawn)
active: SK-MEL-2 melanoma -23.5% | EKVX NSCLC -15% | SN12C renal -35.4% | UO-31 renal -96.5% | TK-10 renal -17.4% | ACHN renal -96.7% | CAKI-1 renal -44.5% | A498 renal -74.6% | CCRF-CEM leukemia 1.18% | MOLT-4 leukemia 0.566% | RPMI-8226 leukemia -33.5% | OVCAR-8 ovarian 3.78% | OVCAR-5 ovarian -43.2% | IGROV1 ovarian -29.7% | OVCAR-3 ovarian -41.4% | NCI/ADR-RES ovarian 9.46%
inactive: OVCAR-4 ovarian 14.1% | SK-OV-3 ovarian 35.8% | HS 578T breast 30.7%

COc1cc(CCNc2cnc3cc(N)cc(N)c3n2)cc(OC)c1
active: CCRF-CEM leukemia -52.5% | MOLT-4 leukemia 5.61%
inactive: SK-MEL-2 melanoma 104% | EKVX NSCLC 123% | SN12C renal 107% | UO-31 renal 90.9% | TK-10 renal 116% | ACHN renal 106% | CAKI-1 renal 129% | A498 renal 107% | RPMI-8226 leukemia 86% | OVCAR-8 ovarian 98.6% | OVCAR-5 ovarian 92.3% | OVCAR-4 ovarian 93.8% | SK-OV-3 ovarian 168% | IGROV1 ovarian 103% | OVCAR-3 ovarian 92.6% | HS 578T breast 132% | NCI/ADR-RES ovarian 105%

CC1(C)Oc2cc3oc(=O)ccc3cc2C[C@@H]1OCCOS(=O)(=O)c1ccc(C#N)cc1
inactive: SK-MEL-2 melanoma 102% | EKVX NSCLC 107% | SN12C renal 91.5% | UO-31 renal 83.5% | TK-10 renal 101% | ACHN renal 95.2% | CAKI-1 renal 86.3% | A498 renal 79.6% | CCRF-CEM leukemia 98.6% | MOLT-4 leukemia 92% | OVCAR-8 ovarian 92.7% | OVCAR-5 ovarian 97.9% | OVCAR-4 ovarian 88% | IGROV1 ovarian 100% | OVCAR-3 ovarian 96% | HS 578T breast 89.7% | NCI/ADR-RES ovarian 96.1%

COc1cc(/C=C/C(=O)c2ccc(F)cc2)ccc1OCCCCOc1cc2c(cc1OC)C(=O)N1CCCC1C=N2 (stereo not drawn)
active: SK-MEL-2 melanoma -24.6% | EKVX NSCLC 8.29% | SN12C renal -48.1% | UO-31 renal -63% | TK-10 renal -16.9% | ACHN renal -85.9% | CAKI-1 renal -14.2% | A498 renal 7.77% | CCRF-CEM leukemia -30.3% | MOLT-4 leukemia -19.4% | RPMI-8226 leukemia -27.4% | OVCAR-8 ovarian 8.79% | OVCAR-5 ovarian -4.68% | OVCAR-4 ovarian -11% | OVCAR-3 ovarian -28.8% | HS 578T breast 6.29%
inactive: SK-OV-3 ovarian 10.7% | NCI/ADR-RES ovarian 27.1%

CN1CCN(Cc2ccc(NC(=O)c3cncc(C#Cc4c(N)ncc5ccc(F)cc45)c3)cc2C(F)(F)F)CC1
active: SK-MEL-2 melanoma -33% | UO-31 renal -78.9% | ACHN renal -93.6% | CCRF-CEM leukemia 0.436% | MOLT-4 leukemia 9.77% | OVCAR-5 ovarian -84.6% | HS 578T breast -8.53%
inactive: EKVX NSCLC 50.7% | SN12C renal 36.4% | TK-10 renal 11.5% | CAKI-1 renal 25.2% | A498 renal 15% | OVCAR-8 ovarian 53.8% | OVCAR-4 ovarian 36.1% | SK-OV-3 ovarian 60% | IGROV1 ovarian 11% | OVCAR-3 ovarian 63.2% | NCI/ADR-RES ovarian 48.2%

O=C(CN1C(=O)NC(c2ccccc2)(c2ccccc2)C1=O)c1ccc(N2CCCC2)cc1
inactive: SK-MEL-2 melanoma 91.1% | EKVX NSCLC 82.4% | SN12C renal 103% | UO-31 renal 66.6% | TK-10 renal 98.4% | ACHN renal 89.9% | CAKI-1 renal 70.5% | A498 renal 61.9% | CCRF-CEM leukemia 98.9% | MOLT-4 leukemia 70.5% | RPMI-8226 leukemia 70.1% | OVCAR-8 ovarian 83.4% | OVCAR-5 ovarian 101% | OVCAR-4 ovarian 72.8% | SK-OV-3 ovarian 96.7% | IGROV1 ovarian 85.5% | OVCAR-3 ovarian 103% | HS 578T breast 87.7% | NCI/ADR-RES ovarian 67.2%

COc1ccc(OC)c(Cn2cc3c(c2-c2ccccc2)CCc2cnoc2-3)c1
inactive: SK-MEL-2 melanoma 74.2% | EKVX NSCLC 58.5% | SN12C renal 73% | UO-31 renal 59% | TK-10 renal 86.1% | ACHN renal 65.3% | CAKI-1 renal 28.9% | A498 renal 53.8% | CCRF-CEM leukemia 48.7% | MOLT-4 leukemia 47% | RPMI-8226 leukemia 61.1% | OVCAR-8 ovarian 79% | OVCAR-5 ovarian 90.8% | OVCAR-4 ovarian 77.6% | SK-OV-3 ovarian 48.2% | IGROV1 ovarian 44.7% | OVCAR-3 ovarian 17.9% | HS 578T breast 59.3% | NCI/ADR-RES ovarian 20.5%

CCOC(=O)CCCCCCCCC(=O)OCC
inactive: SK-MEL-2 melanoma 112% | EKVX NSCLC 118% | SN12C renal 102% | UO-31 renal 95.7% | TK-10 renal 104% | ACHN renal 113% | CAKI-1 renal 105% | A498 renal 93.9% | CCRF-CEM leukemia 107% | MOLT-4 leukemia 95.2% | RPMI-8226 leukemia 108% | OVCAR-8 ovarian 106% | OVCAR-5 ovarian 112% | OVCAR-4 ovarian 111% | SK-OV-3 ovarian 106% | OVCAR-3 ovarian 106% | HS 578T breast 110% | NCI/ADR-RES ovarian 101%

COc1ccc(-c2nc(Nc3nc4ccccc4[nH]3)nc(N)c2C#N)cc1
inactive: SK-MEL-2 melanoma 97.6% | EKVX NSCLC 92.4% | SN12C renal 90.8% | UO-31 renal 72.9% | TK-10 renal 95.9% | ACHN renal 96.6% | CAKI-1 renal 93.3% | A498 renal 119% | CCRF-CEM leukemia 95.4% | MOLT-4 leukemia 95% | RPMI-8226 leukemia 94% | OVCAR-8 ovarian 103% | OVCAR-5 ovarian 104% | OVCAR-4 ovarian 102% | SK-OV-3 ovarian 102% | IGROV1 ovarian 59.1% | OVCAR-3 ovarian 111% | HS 578T breast 129% | NCI/ADR-RES ovarian 103%

C/C=C(/C)C(=O)OC1C=C(CO)C(=O)C(OC(=O)C2(C)OC2C)C1C(C)C (stereo not drawn)
inactive: OVCAR-4 ovarian 13.6% | SK-OV-3 ovarian 44.3% | HS 578T breast 30.9%
active: SK-MEL-2 melanoma -49.7% | EKVX NSCLC -11.8% | SN12C renal -44.4% | UO-31 renal -96.3% | TK-10 renal -31.8% | ACHN renal -96.8% | CAKI-1 renal -23.6% | A498 renal 1.46% | CCRF-CEM leukemia 1.28% | MOLT-4 leukemia -3.66% | RPMI-8226 leukemia -37.4% | OVCAR-8 ovarian 4.08% | OVCAR-5 ovarian -40% | IGROV1 ovarian -31.2% | OVCAR-3 ovarian -46.9% | NCI/ADR-RES ovarian 6.41%

CN1CCN(Cc2ccc(NC(=O)c3ccc(C#Cc4c(N)ncc5ccc(F)cc45)cc3)cc2C(F)(F)F)CC1
active: SK-MEL-2 melanoma -40.3% | EKVX NSCLC -59.1% | SN12C renal -71.3% | UO-31 renal -56.8% | TK-10 renal -42.2% | ACHN renal -92.6% | CCRF-CEM leukemia -40.2% | MOLT-4 leukemia -55.2% | RPMI-8226 leukemia -43.3% | OVCAR-8 ovarian -28.4% | OVCAR-5 ovarian -52.8% | OVCAR-4 ovarian -19.9% | IGROV1 ovarian -50.6% | OVCAR-3 ovarian -25.9% | NCI/ADR-RES ovarian -12.3%
inactive: CAKI-1 renal 42.7% | A498 renal 77.9% | SK-OV-3 ovarian 64% | HS 578T breast 29.9%

Clc1ccc(N/N=C(\c2ccccc2)c2ccccn2)nc1
active: UO-31 renal 2.2% | ACHN renal 8.31% | CAKI-1 renal 6.96% | A498 renal -14.2% | CCRF-CEM leukemia 1.1% | MOLT-4 leukemia 2.34% | RPMI-8226 leukemia 4.95% | NCI/ADR-RES ovarian -12.9%
inactive: SK-MEL-2 melanoma 36.4% | EKVX NSCLC 15.2% | SN12C renal 15.7% | TK-10 renal 52.1% | OVCAR-8 ovarian 11.3% | OVCAR-5 ovarian 36.2% | OVCAR-4 ovarian 30.7% | SK-OV-3 ovarian 12.5% | IGROV1 ovarian 12.7% | OVCAR-3 ovarian 12.3% | HS 578T breast 34.1%
